Source: PubChem BioAssay
Sampled rows, rich in hits. Any-hit rate of the full collection: about 1.6%.
gsp ag: qHTS for Agonist of gsp, the Etiologic Mutation Responsible for Fibrous Dysplasia/McCune-Albright Syndrome: qHTS; gsp mutant cells, cAMP HTRF, 30 min; Potency, µM (series often up to 76.9 µM), for inactives: top-dose activation (cAMP increase), most hits filed as activators; actives 0.13% (n = 340,000); AID 624287, 2012; active = well fitted activation curve with a large enough effect; inconclusive = small, poorly fitted or top-dose-only effect, or another doubt; inactive = no such curve, though single readings can be large or run the other way; cell line not stated here;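 note: phosphodiesterase inhibitor Ro 20-1724 added with compounds to block cAMP breakdown; nearly all actives have a fitted effect of over 60% in size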
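Cells stably selected in G418 were plated at 2000/well, grown 16-24 hr, then given compounds in DMSO with the PDE inhibitor […] (300 uM solution added) for 30 min at 37C; cAMP was read by HTRF.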
Mito fusion act: qHTS Assay for Small Molecule Inhibitors of Mitochondrial Division or Activators of Mitochondrial Fusion; Potency, µM (top dose mostly 46.1 µM), without a hit: top-dose growth rescue (activation), usual class: activators; S. cerevisiae fusion-defective mutant growth rescue, CellTiterGlo 48 h; actives 0.23% (n = 320,000); note: % of control where 0% means no effect; nearly all actives have a fitted effect of over 45% in size
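S. cerevisiae fusion-defective temperature-sensitive mutants (e.g. fzo1-1, mgm1-5) grown 48 h at 37C in YPEG (ethanol/glycerol non-fermentable) medium with 23 nl compound per well; growth rescue read as CellTiterGlo luminescence.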
ALOX12 inh: Primary qHTS assay for inhibitors of human arachidonate 12S-lipoxygenase (ALOX12): Round 2; Polyunsaturated fatty acid lipoxygenase ALOX12 (Homo sapiens), P18054; purified 12hLO, xylenol orange hydroperoxide absorbance; Potency, µM (highest dose often 108 µM), without a hit: at the top dose activity change, negative = inhibition, most hits filed as inhibitors; actives 1.1% (n = 580,000); AID 1671190, 2021; note: % is set by controls: 0 for no effect and ±100 for the full control effect
Target sequence (P18054 whole entry, looked up): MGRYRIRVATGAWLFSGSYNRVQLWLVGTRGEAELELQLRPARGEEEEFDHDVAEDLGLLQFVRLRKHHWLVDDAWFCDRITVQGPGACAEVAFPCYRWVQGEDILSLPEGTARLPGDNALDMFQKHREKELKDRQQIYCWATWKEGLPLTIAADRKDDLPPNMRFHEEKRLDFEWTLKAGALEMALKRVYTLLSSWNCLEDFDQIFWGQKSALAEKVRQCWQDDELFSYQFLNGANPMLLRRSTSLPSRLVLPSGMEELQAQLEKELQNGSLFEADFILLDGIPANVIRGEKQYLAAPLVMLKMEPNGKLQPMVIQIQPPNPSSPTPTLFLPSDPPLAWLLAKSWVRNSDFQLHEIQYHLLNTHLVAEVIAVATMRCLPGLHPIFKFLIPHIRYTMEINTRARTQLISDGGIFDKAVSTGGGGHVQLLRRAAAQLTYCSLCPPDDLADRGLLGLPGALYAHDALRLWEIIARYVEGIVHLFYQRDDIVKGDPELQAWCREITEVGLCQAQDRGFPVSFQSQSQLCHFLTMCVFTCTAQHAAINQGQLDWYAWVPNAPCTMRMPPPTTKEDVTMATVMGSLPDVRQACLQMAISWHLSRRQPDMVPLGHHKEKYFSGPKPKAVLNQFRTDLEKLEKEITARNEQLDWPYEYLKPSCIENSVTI
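Purified human 12hLO at 150 nM in 25 mM Hepes, 0.01% Triton X-100, pH 7.0, preincubated 15 min at room temperature with compound. Reaction started with 40 uM arachidonic acid, 30 min at room temperature. Hydroperoxide measured by Fe-xylenol orange, 573/405 nm absorbance ratio.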
FUS yeast rescue: qHTS for Suppressors of FUS Proteinopathy: Primary screen using FUS-linked yeast assay | S. cerevisiae FUS-expressing, growth rescue, OD600, 24 h | Potency, µM (titrated, usually from 76.6 µM), most hits filed as activators | actives 0.24% (n = 390,000) | AID 1347120, 2019;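 note: plate controls were DMSO vehicle for no effect and reference control for full effect; nearly all actives have a fitted effect of over 55% in size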
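Read-out: OD at 600 nm after 24hr at 30C, reporting rescue of FUS-induced yeast toxicity. Cells at OD 0.005 in galactose (2%) minimal medium; compounds tested in a dilution series; CP55940 titration from 92uM final as control.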
gsp antag: qHTS for Antagonists of gsp, the Etiologic Mutation Responsible for Fibrous Dysplasia/McCune-Albright Syndrome: qHTS. actives 0.4% (n = 340,000). gsp-mutant cells, cAMP HTRF, 30 min. Potency, µM (doses to about 76.9 µM), for the others: at the highest dose activity change, negative = inhibition, usual class: inhibitors; calls by dose curve; cell line not stated here;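 note: intracellular cAMP measured with PDE inhibitor Ro 20-1724 present during compound exposure; % is set by controls: 0 for no effect and ±100 for the full control effect; nearly all actives have a fitted effect of over 65% in size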
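HTRF cAMP measurement after 30 min RT detection following 30 min, 37C compound treatment alongside […] (added as 300 uM solution) in G418-selected cells seeded at 2000/well and grown 16–24 h.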
* = called active by the depositor; i = inactive; ? = inconclusive; / = not tested or not shown; ! = not confirmed by another sample; [ ] = another dose, or the depositor's remark. Unless noted, calls come from the whole dose curve; as a rule, active = well fitted curve in the direction sought with a large enough effect; inconclusive = small, poorly fitted or top-dose-only effect, or another doubt; inactive = no such curve, though single readings can be large; an effect the other way counts as inactive or inconclusive. Potency is the fitted concentration of half-maximal effect.

SMILES	gsp ag	Mito fusion act	ALOX12 inh	FUS yeast rescue	gsp antag
O=C(Cc1ccccc1F)Nc1ccc2c(c1)CN(C(=O)[C@H]1CCCN1)CC2	/	/	52.3%	/	/
O=C(O)CCC(=O)NNC(=O)CCC1CCCCC1	-17.1%	-6.6%	25.7%	i	14.3%
CCn1c(-c2cc(-c3cc(OC)ccc3OC)nc3ccccc23)n[nH]c1=S	0.5%	0.4%	20µM*	i	-16.1%
Cn1c(=O)c2c(nc(CN3CCN(c4ccccc4F)CC3)n2Cc2ccccc2)n(C)c1=O	/	/	-30.2%	/	/
O=C(CC1C(=O)NCCN1C(=O)CN1CCN(Cc2ccccc2)CC1)Nc1cccc(Cl)c1 (stereo not given)	/	/	-1.9%	/	/
COc1ccc(CNC(=O)c2ccc(-c3nc(CS(=O)c4ccc(C)cc4)c(C)o3)cc2)cc1 (stereo not given)	/	/	?	25.1µM*	/
COCCNc1nc(NCc2ccccc2OC)c2cnn(C)c2n1	/	/	12.6µM*	i	/
CCCN(Cc1cc2ccc(C)cc2[nH]c1=O)S(=O)(=O)c1ccc(Cl)cc1	/	/	3.4%	/	/
C=CCn1c(Cc2ccccc2)n[nH]c1=S	-11.0%[15.4 µM]	-3.7%	?	i	6.6%
O=C(c1ccccc1)c1c2c(cc3sc4ccccc4[n+]13)-c1cccc3cccc-2c13	14.9%	21.9%	31.6µM*	?	-3.3%
O=C(c1cccc(Cl)c1)N1CCC(c2nn(-c3ccc(Cl)cc3)c(=O)[nH]2)CC1	/	/	14.1µM*	/	/
COc1ccc2c(-c3ccccc3)cc(N3CCOCC3)nc2c1	-4.2%	8.9%	1.78µM*	i	-2.8%
Cc1cc(C(=O)Nc2ccc(Cl)cc2)c2ccccc2n1	-25.4%	-1.3%	61.0%	i	2.4%
CCOC(=O)CSc1nc(N)c2c3c(sc2n1)CCCC3C (stereo not given)	/	/	20.7%	/	/
Clc1ccc(-n2nnnc2C2(Nc3ccccc3)CCCC2)cc1	/	/	-21.2%	/	/
CCC(C)C(=O)Nc1ccc([N+](=O)[O-])cc1OC (stereo not given)	-23.5%	2.0%	?	i	-3.5%
C[C@@](N)(C(=O)O)c1ccc(P(=O)(O)O)cc1	/	/	12.6µM*	/	/
COC(=O)c1sc(=S)n(-c2cccc(OC)c2)c1N	/	/	12.6µM*	/	/
CCCNc1nc(-c2ccccc2)c(C(=O)OCC)cc1C#N	21.5%	?	-8.6%	?	-4.1%[15.4 µM]
CCOC(=O)C(=NC1CCS(=O)(=O)C1)NNc1ccccc1Cl (stereo not given)	?	-10.5%	12.6µM*	i	-2.1%
Cn1c(=O)[nH]c(=O)c2c1[nH]c(=S)n2CCCc1ccccc1	6.4%	-1.0%	?	i	1.2%
O=C(N/N=C/c1ccc(-c2cccc([N+](=O)[O-])c2)o1)c1ccc([N+](=O)[O-])cc1	5.9%[15.4 µM]	17.2%	12.4%	i	/
Cc1nn(-c2ccccc2)c(Cl)c1/C=C1\SC(=S)NC1=O	-25.7%	12.0%	25.1µM*	i	?
CNc1ccnc(-c2ccccc2OC)n1	/	/	15.8µM*	/	/
CC1(C)CC[C@]2(C(=O)O)CC[C@]3(C)C(=CC[C@@H]4[C@@]5(C)CC[C@H](O[C@@H]6O[C@H](C(=O)O)[C@@H](O)[C@H](O[C@@H]7OC[C@H](O)[C@H](O)[C@H]7O)[C@H]6O)C(C)(C)[C@@H]5CC[C@]43C)[C@@H]2C1	/	/	-23.6%	i	44.7µM*
SMILES	gsp ag	Mito fusion act	ALOX12 inh	FUS yeast rescue	gsp antag
Cc1cccc(NC(=S)NC(=O)/C=C/c2ccco2)c1	17.6%	3.0%	?	?	8.9%
COc1ccc(-c2nc3ccc(C)cn3c2NCc2ccccc2)cc1SC1CCCCC1	/	9.8%	/	i	35.5µM*
COC(=O)c1cccc(NC(=S)N[C@@H]2C=C[C@@H](c3c(C)nn(-c4ccc(C(C)C)cc4)c3C)C2)c1	/	/	44.7µM*	/	/
CCCCOc1cccc(C2C(C(=O)c3ccc(C)o3)=C(O)C(=O)N2c2nnc(C)s2)c1 (stereo not given)	27.9%	-1.4%	?	?	?
CC(=O)Nc1cccc(-c2csc(CN3CCCC(C)(NC(C)=O)C3)c2)c1 (stereo not given)	/	/	6.5%[176 µM]	/	/
COc1ccc(OC)c(Nc2ncnc3c2cnn3-c2cccc(C)c2)c1	-31.9%	15.8µM*	11.8%	i	6.9%
CNc1c(NC(=O)Nc2ccccc2Cl)c(=O)oc2ccccc12	/	/	-16.7%	/	/
C=CCc1cccc(CNc2nc3ccccc3n2CCN2CCOCC2)c1O	-1.2%	4.8%	20.4%	i	-15.3%
CN1CCCCCC1=NCCCn1cnc2c1c(=O)n(C)c(=O)n2C	/	/	0.3%	/	/
C/C=C/c1ccc(OCC(=O)N2CCN(S(=O)(=O)c3ccc(F)cc3)CC2)c(OC)c1	/	/	10.5%	/	/
CCN(Cc1ccc(Br)s1)C(=O)c1cnccn1	/	/	-20.8%	/	/
CCOC(=O)C1=C(NC(=S)NC(=O)c2ccccc2)c2ccccc2CC1C(C)C (stereo not given)	-21.5%	0.0%	?	i	-13.2%
Cc1nc2sccn2c(=O)c1CCN1CCC(=C(c2ccccc2)c2ccc(F)cc2)CC1	/	18.4µM*!	-129.3%	/	/
O=C1NC(=S)S/C1=C\c1cc(Cl)ccc1Cl	-21.5%	/	7.94µM*	/	?
COc1ccccc1NC(=O)COC(=O)c1c(C)nn(-c2ccccc2)c1C	0.1%	9.9%	184.3%	i	31.6µM*
C[C@H](CO)N1C[C@H](C)[C@@H](CN(C)S(=O)(=O)c2ccccc2)Oc2c(NC(=O)NC3CCCCC3)cccc2C1=O	-10.7%	/	-0.7%	31.6µM*	-5.3%
O=C(Cc1ccc(F)cc1)N1CCCC(c2nn(-c3ccccc3)c(=O)[nH]2)C1 (stereo not given)	/	/	20.3%	/	/
NS(=O)(=O)c1ccc(CCNC(=O)CSc2ccccc2)cc1	0.4%	1.6%	0.0%	i	1.0%
CC(Cc1ccccc1)=NNS(=O)(=O)c1ccc([N+](=O)[O-])cc1	-19.3%	/	20µM*	i	7.2%
CCCN1CCc2[nH]cnc2C12CCN(C(=O)c1ccc(CSC)o1)CC2	/	/	29.2%	/	/
Nc1ccc(C(=O)OCC(=O)N2CCc3ccccc3C2)cc1[N+](=O)[O-]	-27.6%	11.2µM*	6.3%	i	-18.8%
O=C(O)c1cccc(NC(=S)NC(=O)c2ccc(-c3ccc(Cl)cc3)o2)c1	-3.9%[15.4 µM]	-4.4%	12.6µM*	i	?
CC(C)c1nc2sc3c(=O)[nH]c(=S)[nH]c3c2c2c1CCCC2	22.1%[15.4 µM]	21.5%	25.1µM*	i	13.7%
CCOc1ccc(N2C(=O)c3ccccc3NC2c2cn(C)c(=O)n(C)c2=O)cc1 (stereo not given)	/	/	71.9%	/	/
COc1ccc(CN2C(=O)c3cccnc3C2=O)cc1S(=O)(=O)NC(C)C	22.4µM*	-13.1%	0.0%	i	19.6%
O=C(/C=C/c1ccc2ccccc2n1)OCC(=O)N(/N=C/c1ccccc1)c1cccc(C(F)(F)F)c1	/	/	-36.0%	/	/
COC(=O)C1CN(Cc2cn(Cc3ccc(C)cc3)nn2)CCS(=O)(=O)N1Cc1ccc(C)cc1 (stereo not given)	/	/	15.8µM*	/	/
